Values without a mark were called inactive. Records with an inconclusive call do not appear. The source made the active and inactive calls. Unless noted, the call rests on the fitted dose curve; in most records, active means well fitted curve in the direction sought with a large enough effect; inconclusive means small, poorly fitted or top-dose-only effect, or another doubt; inactive means no such curve, though single readings can be large; an effect the other way counts as inactive or inconclusive.

The target in assay [1] is T1, Hexokinase-4 (Homo sapiens) + Glucokinase regulatory protein (Homo sapiens) (UniProt P35557+Q14397). Description: qHTS assay for inhibitors of recombinant human GCK-GKRP interaction: ADP-Glo assay (AID 743206).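 Further: plate controls were DMSO plus enzyme for no effect and no enzyme for full effect.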 Summed up: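 Pin-transferred compounds meet a 15 nM GST-GCK/15 nM FLAG-GKRP/2 uM S6P mix (dispense concentrations). ATP is then added to 0.4 mM final with 5 mM glucose, and the reaction runs 60 min at room temperature. ADP is quantified luminescently.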
T1 sequence (P35557 whole entry, looked up): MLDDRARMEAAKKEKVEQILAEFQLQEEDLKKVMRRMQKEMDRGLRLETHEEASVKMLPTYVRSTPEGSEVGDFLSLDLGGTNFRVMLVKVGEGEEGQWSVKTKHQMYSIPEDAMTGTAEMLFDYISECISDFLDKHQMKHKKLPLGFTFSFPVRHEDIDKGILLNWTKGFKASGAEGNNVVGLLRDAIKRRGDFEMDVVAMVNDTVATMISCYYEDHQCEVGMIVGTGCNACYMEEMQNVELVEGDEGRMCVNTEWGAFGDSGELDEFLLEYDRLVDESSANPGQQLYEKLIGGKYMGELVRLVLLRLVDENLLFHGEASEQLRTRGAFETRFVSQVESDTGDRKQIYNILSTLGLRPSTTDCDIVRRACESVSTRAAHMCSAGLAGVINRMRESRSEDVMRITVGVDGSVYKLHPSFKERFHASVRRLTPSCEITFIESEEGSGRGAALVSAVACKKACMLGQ
T1 sequence (Q14397 whole entry, looked up): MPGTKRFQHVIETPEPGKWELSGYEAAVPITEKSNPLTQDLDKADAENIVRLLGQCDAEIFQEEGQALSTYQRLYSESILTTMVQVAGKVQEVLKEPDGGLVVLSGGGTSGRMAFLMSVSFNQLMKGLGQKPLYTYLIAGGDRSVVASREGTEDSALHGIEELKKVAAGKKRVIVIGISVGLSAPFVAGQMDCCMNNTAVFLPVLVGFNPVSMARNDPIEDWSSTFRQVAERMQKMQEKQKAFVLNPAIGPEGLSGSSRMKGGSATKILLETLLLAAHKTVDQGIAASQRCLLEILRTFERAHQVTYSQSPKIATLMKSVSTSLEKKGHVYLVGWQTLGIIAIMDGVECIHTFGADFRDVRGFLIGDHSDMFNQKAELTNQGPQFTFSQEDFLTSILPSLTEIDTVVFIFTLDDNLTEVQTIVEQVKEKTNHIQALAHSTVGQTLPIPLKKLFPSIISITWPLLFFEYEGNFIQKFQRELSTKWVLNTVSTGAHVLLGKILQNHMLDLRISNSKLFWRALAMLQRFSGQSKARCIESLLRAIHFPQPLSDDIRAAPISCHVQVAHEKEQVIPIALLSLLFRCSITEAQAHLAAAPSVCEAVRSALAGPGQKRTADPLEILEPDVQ
(qHTS replaces the single test concentration by a dilution series.)

Assay [2] has as its target T1, Hexokinase-4 (Homo sapiens) + Glucokinase regulatory protein (Homo sapiens). Description: qHTS assay for inhibitors of recombinant human GCK-GKRP interaction: HTRF assay (AID 743207).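 Further: 0% = DMSO with GCK present and -100% = DMSO wells lacking GCK.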 The essentials: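 GST-GCK and FLAG-GKRP (5 nM each) were combined with 2 uM S6P in pH 7.1 Hepes/MgCl2/KCl/DTT buffer, then compound and anti-FLAG XL665/anti-GST K antibodies were added. After 60 min at room temperature, HTRF 665/615 nm emission was read.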

The nature of assay [3]: qHTS Assay for Identifying Gametocytocidal Compounds (AID 743244). Further: potency means the concentration at half of the fitted maximal effect.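 On max response: on the % scale 0 is the no-effect control and ±100 the full control effect; actives lower the fluorescent signal which means gametocytes are killed.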 The conditions noted are these: P. falciparum 3D7 stage III-V gametocytes, alamarBlue, 72 h; max response: active compounds read low. Summed up: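 Fluorescence at Ex 525/Em 598 nm, recorded 24 h after alamarBlue addition, reports residual metabolic activity of 3D7 gametocytes (stages III–V) following 72 h compound exposure at 37 °C, 5% CO2.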

Assay [4] is described as follows: qHTS assay for measurement of the activity of small molecule inhibitors on Zika virus induced Caspase-3 activity in human iPSC derived neural progenitor cells (hNPCs) (AID 1224857). Further: % of control where 0% means no effect; nearly all actives have a fitted effect of over 65% in size. The essentials:
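Zika virus (2 FFU/cell) infection of human iPSC-derived NPCs, 6 h, following 1 h compound preincubation. Read-out: Caspase-Glo 3/7 luminescence.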

A short description of assay [5]: qHTS assay for measurement of the activity of small molecule inhibitors on Zika virus induced Caspase-3 activity in human astrocytoma cells (AID 1224859).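 Further: plate controls were ZIKV-infected untreated cells for no effect and uninfected cells for full effect.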 Summed up: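 Caspase activation in ZIKV-infected SNB-19 cells (2 FFU/cell, 6 h) measured by Caspase-Glo 3/7 luminescence after 30 min RT; compound pre-incubated 1 h; normalised to uninfected and infected controls.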

Assay [6] in a line: P-glycoprotein substrates identified in KB-3-1 adenocarcinoma cell line, qHTS therapeutic library screen (AID 1346986). Further: nearly all actives have a fitted effect of over 60% in size.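 Further: potency means the concentration at half of the fitted maximal effect; potency is for cytotoxicity meaning loss of cell viability.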 Summed up: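 In 1536-well format, 500 cells/well received pinned compound titrations and were incubated 72 h, 5% CO2. Viability was read by CellTiter-Glo; cytotoxic if AC50 < 10 uM and efficacy >50%.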
Assay [7] is described as follows: P-glycoprotein substrates identified in KB-8-5-11 adenocarcinoma cell line, qHTS therapeutic library screen (AID 1346987). Further: nearly all actives have a fitted effect of over 65% in size. The essentials: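 Compounds are pinned in dose-response onto KB-8-5-11 cells (500 cells/well, colchicine-free medium) and left 72 h at 37 degree C. CellTiter-Glo luminescence then yields AC50 values.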
The nature of assay [8]: Natriuretic polypeptide receptor (hNpr1) antagonism - Pilot counterscreen GloSensor control cell line (AID 1347045; calls by dose curve; further: potency means the concentration at half of the fitted maximal effect). The essentials: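 Control counterscreen: luciferase cGMP-biosensor HEK293 cells (no Npr1) received compound for 30 min at room temperature after GloSensor substrate loading. Luminescence was measured before and 20 min after soluble guanylyl cyclase activation by 50 uM nitroprusside.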
(In general: A counterscreen serves to expose hits that act by an unwanted route or on another target.)

The target in assay [9] is Atrial natriuretic peptide receptor 1 (Homo sapiens) (UniProt P16066). Description: Natriuretic polypeptide receptor (hNpr1) antagonism - Pilot screen (AID 1347049; calls by dose curve;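 further: agonist-evoked cGMP luminescence read 20 min after hNppA addition; series mostly up to about 58 µM; on the % scale 0 is the no-effect control and ±100 the full control effect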). The essentials:
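cGMP-sensor HEK293/hNpr1 cells, 1500/well, plated overnight at 37C. 2% GloSensor reagent, 2 h RT. Compound (23 nL pin transfer) 30 min RT, baseline luminescence pre-read. 0.1 nM hNppA, 20 min RT, post-read.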

Assay [10] concerns the target Atrial natriuretic peptide receptor 2 (Homo sapiens) (UniProt P20594). Description: Natriuretic polypeptide receptor (hNpr2) antagonism - Pilot subtype selectivity assay (AID 1347050; calls by dose curve; further: potency means the concentration at half of the fitted maximal effect). The essentials:
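Luminescence from a genetically encoded cGMP luciferase biosensor in hNpr2-expressing HEK293 cells is read before and 20 min after adding 1 nM hNppC. Test compounds, in interplate 1:5 titrations, are added 30-50 min ahead of the agonist.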

Assay [11] can be described thus: NS1 protein of Zika virus - qHTS assay to identify small molecule inhibitors in human HEK 293 cells (AID 1347053).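 Further: series mostly up to about 46 µM; plate controls were infected untreated cells for no effect and uninfected cells for full effect; nearly all actives have a fitted effect of over 55% in size.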 Summed up: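 In this cell-based screen, HEK 293 cultures received compound for one hour before Zika MR766 at MOI = 0.5. NS1 was quantified 24 hours later by TR-FRET, normalized to virus-free wells and infected wells.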

Chain of Atrial natriuretic peptide receptor 1 (Homo sapiens) (P16066 whole entry, looked up): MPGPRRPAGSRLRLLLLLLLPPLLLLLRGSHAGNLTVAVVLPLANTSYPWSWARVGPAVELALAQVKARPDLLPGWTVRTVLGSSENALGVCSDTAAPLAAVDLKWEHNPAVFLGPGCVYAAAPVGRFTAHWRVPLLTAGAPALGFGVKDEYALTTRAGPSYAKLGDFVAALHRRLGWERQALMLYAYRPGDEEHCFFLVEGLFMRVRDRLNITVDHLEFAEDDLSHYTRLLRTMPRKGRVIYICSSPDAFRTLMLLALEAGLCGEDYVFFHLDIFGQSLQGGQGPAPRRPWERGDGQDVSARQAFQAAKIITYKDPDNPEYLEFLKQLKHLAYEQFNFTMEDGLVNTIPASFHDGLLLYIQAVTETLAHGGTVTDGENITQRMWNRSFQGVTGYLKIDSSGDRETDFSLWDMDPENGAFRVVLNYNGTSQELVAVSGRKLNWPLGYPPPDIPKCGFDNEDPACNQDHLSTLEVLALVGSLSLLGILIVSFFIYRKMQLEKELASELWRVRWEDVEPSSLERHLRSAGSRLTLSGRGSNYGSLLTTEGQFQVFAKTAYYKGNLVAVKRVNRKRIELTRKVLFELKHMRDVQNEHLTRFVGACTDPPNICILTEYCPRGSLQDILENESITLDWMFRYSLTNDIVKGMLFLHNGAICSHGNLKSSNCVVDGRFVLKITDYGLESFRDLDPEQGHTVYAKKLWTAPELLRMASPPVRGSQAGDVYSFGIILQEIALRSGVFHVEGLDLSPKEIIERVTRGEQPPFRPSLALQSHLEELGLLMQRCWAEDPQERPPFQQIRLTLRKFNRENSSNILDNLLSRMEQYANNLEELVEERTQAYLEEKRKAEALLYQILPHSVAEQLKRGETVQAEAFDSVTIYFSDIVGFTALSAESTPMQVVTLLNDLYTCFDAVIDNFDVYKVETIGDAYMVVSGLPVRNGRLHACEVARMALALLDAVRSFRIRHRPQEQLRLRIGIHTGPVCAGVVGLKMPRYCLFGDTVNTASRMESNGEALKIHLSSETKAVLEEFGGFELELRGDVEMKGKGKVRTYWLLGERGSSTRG
Chain of Atrial natriuretic peptide receptor 2 (Homo sapiens) (P20594 whole entry, looked up): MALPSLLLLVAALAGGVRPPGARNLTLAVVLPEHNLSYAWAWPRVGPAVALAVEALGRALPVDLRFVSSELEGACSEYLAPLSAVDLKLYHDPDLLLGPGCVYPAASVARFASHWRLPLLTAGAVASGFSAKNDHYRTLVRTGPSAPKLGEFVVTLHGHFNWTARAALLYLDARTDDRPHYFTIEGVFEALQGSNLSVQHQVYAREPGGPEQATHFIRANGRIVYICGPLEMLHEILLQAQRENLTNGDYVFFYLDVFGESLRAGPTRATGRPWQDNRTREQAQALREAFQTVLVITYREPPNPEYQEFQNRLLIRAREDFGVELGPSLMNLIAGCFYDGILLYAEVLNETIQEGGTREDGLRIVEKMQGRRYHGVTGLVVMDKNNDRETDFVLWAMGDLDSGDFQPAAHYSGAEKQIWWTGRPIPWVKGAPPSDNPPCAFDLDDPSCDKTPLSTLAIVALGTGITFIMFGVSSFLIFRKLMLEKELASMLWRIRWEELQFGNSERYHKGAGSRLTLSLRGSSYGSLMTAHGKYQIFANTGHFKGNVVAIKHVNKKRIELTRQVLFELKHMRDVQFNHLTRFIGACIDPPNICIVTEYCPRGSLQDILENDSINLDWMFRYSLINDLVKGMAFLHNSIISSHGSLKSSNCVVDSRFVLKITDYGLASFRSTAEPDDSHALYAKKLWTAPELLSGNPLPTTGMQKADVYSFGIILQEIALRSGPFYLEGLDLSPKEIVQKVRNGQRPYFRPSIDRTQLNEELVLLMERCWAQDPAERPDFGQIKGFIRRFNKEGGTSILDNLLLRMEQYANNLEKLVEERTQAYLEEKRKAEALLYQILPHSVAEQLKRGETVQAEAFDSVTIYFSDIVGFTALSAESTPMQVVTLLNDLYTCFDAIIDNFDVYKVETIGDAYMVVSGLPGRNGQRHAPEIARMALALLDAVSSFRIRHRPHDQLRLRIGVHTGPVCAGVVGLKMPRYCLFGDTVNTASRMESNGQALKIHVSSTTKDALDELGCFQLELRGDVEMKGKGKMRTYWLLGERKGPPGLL

For `N#C/C(=C\c1ccc(O)c(O)c1)C(=O)NCCCNC(=O)/C(C#N)=C/c1ccc(O)c(O)c1`, the Potency entry in [1], in assay [2], in assay [4], in [5], in [6] and in [7] was “inactive” throughout. Besides, the Potency result in [8], in assay [9], in [10] and in assay [11] was “inactive” in each case. In [3], the max response was 5.33%.
In the case of `Nc1nc2[nH]c(=O)cnc2c(=O)[nH]1`, the Potency result in [1], in [2], in assay [4], in assay [5], in assay [8] and in assay [9] was “inactive” in each case. Also, the Potency entry in [10] and in [11] was “inactive” in each case.
In the case of `Nc1nc2ccc(Cl)cc2c2nc(-c3ccco3)nn12`, the Potency entry in [1], in [2], in [4], in [5], in [8] and in assay [9] was “inactive” throughout. The Potency entry in assay [10] and in assay [11] was “inactive” each time.
Turning to `COc1ccc2c(c1)c(CC(=O)O)c(C)n2C(=O)c1ccccc1`, the Potency entry in [1], in [2], in assay [4], in assay [5], in assay [8] and in [9] was “inactive” throughout. For the same molecule, the Potency entry in [10] and in assay [11] was “inactive” in each case. Moreover, the max response in assay [3] is 11.3%.
Turning to `C=CCN1CCc2cc(O)c(O)cc2C(c2ccccc2)C1` (centres undefined), the Potency result in assay [1], in assay [2], in assay [4], in assay [5], in assay [8] and in assay [9] was “inactive” throughout. Also, the Potency result in [10] and in assay [11] was “inactive” each time.
In the case of `NC/C=C\C(=O)O`, the Potency entry in [1], in [2], in [4], in assay [5], in assay [8] and in assay [9] was “inactive” each time. In addition, the Potency entry in assay [10] and in assay [11] was “inactive” each time. For the same molecule, in assay [3], the max response is 7.58%.
Consider `CN1CC(O)C(O)C(O)C1CO` (centres undefined), for which the Potency entry in assay [1], in assay [2], in [4], in assay [5], in assay [8] and in assay [9] was “inactive” each time. Also, the Potency result in assay [10] and in [11] was “inactive” in each case.
Regarding `CN1Cc2sccc2C(c2ccc(O)c(O)c2)C1` (centres undefined), the Potency entry in [1], in assay [2], in [4], in assay [5], in [8] and in [9] was “inactive” each time. Moreover, the Potency entry in [10] and in assay [11] was “inactive” in each case. Moreover, in [3], the Potency was 891 nM (active).
As to `C[C@H](O)C(=O)C1=Nc2c(nc(N)[nH]c2=O)NC1`, the Potency entry in [1], in assay [2], in [4], in [5], in [8] and in assay [9] was “inactive” in each case. Besides, the Potency result in [10] and in [11] was “inactive” each time. Also, in [3], the max response is 13.3%.
Turning to `CC(=O)NCCc1c[nH]c2ccc(O)cc12`, the Potency entry in [1], in assay [2], in assay [4], in [5], in [6] and in [7] was “inactive” each time. The Potency entry in [8], in assay [10] and in [11] was “inactive” throughout. Further, the max response in assay [3] is 28.4%.
With `CCCN(CCc1ccccc1)C1CCc2c(O)cccc2C1` (centres undefined), the Potency result in [1], in assay [2], in assay [4], in [5], in [8] and in [9] was “inactive” in each case. Moreover, the Potency entry in [10] and in assay [11] was “inactive” each time.
On to `O=c1onc2cnc3ccccc3n12`, for which the Potency entry in assay [1], in assay [2], in assay [4], in assay [5], in [9] and in assay [10] was “inactive” each time. Moreover, the Potency entry in assay [11] is “inactive”. Moreover, the Potency in [8] is 261 nM (active).
`CN(C)CCCc1cc(C(=O)Nc2ccc(-c3ccncc3)cc2)ccc1O`: the Potency entry in assay [1], in assay [2], in assay [4], in [5], in [8] and in [9] was “inactive” throughout. Also, the Potency entry in [10] and in [11] was “inactive” in each case.
Consider `NC(N)=N[C@@H](CCC(=O)O)C(=O)O`, for which the Potency result in assay [1], in assay [2], in [4], in assay [5], in [8] and in [9] was “inactive” throughout. Moreover, the Potency result in assay [10] and in assay [11] was “inactive” throughout.
With `OC[C@H]1NC[C@@H](O)[C@@H]1O`, the Potency entry in [1], in assay [2], in assay [4], in assay [5], in assay [8] and in [9] was “inactive” throughout. Also, the Potency entry in assay [10] and in assay [11] was “inactive” throughout.
As for `CCN(c1nc(N)c(C(=O)N=C(N)N)nc1Cl)C(C)C`, the Potency result in assay [1], in assay [2], in assay [4], in assay [5], in assay [8] and in assay [9] was “inactive” throughout. Moreover, the Potency entry in [10] and in [11] was “inactive” throughout.
On to `O=c1[nH]c(=O)c2nc3ccccc3nc2[nH]1`, for which the Potency result in [1], in [2], in assay [4], in [5], in assay [8] and in assay [9] was “inactive” in each case. In addition, the Potency entry in assay [10] and in [11] was “inactive” in each case.
Consider `CN1CCCC1CCOC(C)(c1ccccc1)c1ccc(Cl)cc1` (centres undefined), for which the Potency entry in assay [1], in assay [2], in [4], in [5], in [8] and in assay [9] was “inactive” in each case. Moreover, the Potency result in assay [11] is “inactive”. The Potency in assay [10] was 11700 nM (active).
Consider `O=C1Nc2ccc(I)cc2/C1=C/c1cc(Br)c(O)c(Br)c1`, for which the Potency entry in [1], in assay [2], in assay [4], in [5], in assay [6] and in [7] was “inactive” in each case. The Potency entry in assay [9], in [10] and in [11] was “inactive” in each case. The max response in assay [3] was -8.13%.
On to `COc1cc(C(O)C(=O)O)ccc1O` (centres undefined), for which the Potency entry in assay [1], in assay [2], in [4], in assay [5], in [8] and in assay [9] was “inactive” in each case. For the same molecule, the Potency result in assay [10] and in assay [11] was “inactive” in each case. Also, the max response in assay [3] was 20.3%.
Turning to `O=C1Cc2c([nH]c3ccc(Br)cc23)-c2ccccc2N1`, the Potency result in assay [1], in assay [2], in assay [4], in assay [5] and in assay [11] was “inactive” each time. Moreover, in assay [6], the Potency is 11600 nM (active).
Take `CCCCCCCCCCCCCCC[C@H](O)[C@H](N)CO`: the Potency entry in assay [1], in assay [2], in [4], in assay [5], in assay [8] and in assay [9] was “inactive” in each case. Also, the Potency result in [10] and in [11] was “inactive” in each case.
Take `Nc1nc2c(cnn2CCc2ccccc2)c2nc(-c3ccco3)nn12`: the Potency entry in assay [1], in assay [2], in assay [4], in assay [5], in assay [8] and in assay [9] was “inactive” throughout. Also, the Potency entry in assay [10] and in assay [11] was “inactive” in each case.
`O=c1ccc2c(OCCCCc3ccccc3)c3ccoc3cc2o1`: the Potency entry in [1], in [2], in assay [4], in assay [5], in [8] and in assay [9] was “inactive” throughout. Besides, the Potency result in assay [10] and in assay [11] was “inactive” in each case.
With `Cn1c(=O)c2c(nc(/C=C/c3cccc(Cl)c3)n2C)n(C)c1=O`, the Potency result in assay [1], in assay [2], in assay [4], in [5], in [8] and in assay [9] was “inactive” in each case. The Potency result in [10] and in assay [11] was “inactive” throughout.
In the case of `O=c1onc2n1-c1cc(Br)ccc1OC2`, the Potency result in assay [1], in assay [2], in [4], in assay [5], in [9] and in assay [10] was “inactive” each time. For the same molecule, the Potency entry in assay [11] is “inactive”. Besides, the max response in [3] is 20.4%. Moreover, the Potency in [8] was 131 nM (active).

These data come from PubChem BioAssay (NCATS).
